Experimental data from PMC7826789 (International Journal of Molecular Sciences, 2021).

In the case of NS(=O)(=O)c1ccc(N/N=C2\C(=O)Nc3ccc(C(=O)NCCc4c[nH]cn4)cc32)cc1 [GW300660X], the Kinases covered (CLK2) is reported as “CLK2”.

For CCN1CCN(Cc2ccc(C(=O)Nc3ccc(C)c(Oc4ccc5c(c4)CC(=O)N5)c3)cc2C(F)(F)F)CC1.Cl.Cl [DDR1-IN-1], the Kinases covered (DDR1) was “DDR1”.

With Nc1nccc(-c2c(-c3ccc(F)cc3)ncn2C2CCN(Cc3ccccc3)CC2)n1 [SB-219980] the Kinases covered (CSNK1A1) was “CSNK1A1”, the Kinases covered (CSNK1D) was “CSNK1D” and the Kinases covered (CSNK1E) was “CSNK1E”.

With COC[C@@H](C)N[C@H]1CC[C@H](Nc2cc(-c3cccc(NCC4(C#N)CCOCC4)n3)c(Cl)cn2)CC1 [NVP-2] the Kinases covered (DYRK1A) was “DYRK1A”.

In the case of CCOc1ccc2c(-c3ccnc(Nc4cc(OC)cc(C(F)(F)F)c4)n3)cnn2n1 [GW807982X], the Kinases covered (CLK1) is reported as “CLK1” and the Kinases covered (CLK2) is reported as “CLK2”.

In the case of Fc1ccc(-c2nn3ccccc3c2-c2ccncc2)cc1 [GW434756X], the Kinases covered (CSNK1A1) is reported as “CSNK1A1”.

Cc1ccc(-n2nc(C(C)(C)C)cc2NC(=O)Nc2ccc(OCCN3CCOCC3)cc2)cc1 [BIRB0876BS] was tested, and the Kinases covered (DDR1) was “DDR1”.

In the case of CC(C)C(=O)N[C@@H]1CCN(C(=O)Nc2nc3c(s2)-c2nc(-c4ccccc4Cl)ncc2CC3)C1 [BI00047804], the Kinases covered (CLK1) is reported as “CLK1”, the Kinases covered (CLK3) is reported as “CLK3” and the Kinases covered (CLK4) is reported as “CLK4”.

Cc1nccc(-c2c(-c3ccc(F)cc3)ncn2CCCN2CCOCC2)n1 [SB-282975] was tested, and the Kinases covered (CSNK1D) was “CSNK1D”.

With C[C@@H]1CCN(C(=O)CC#N)C[C@@H]1N(C)c1ncnc2[nH]ccc12 [PFE-PKIS 25] the Kinases covered (DCLK3) was “DCLK3”.

With CNC(=O)c1c(F)cccc1Nc1nc(Nc2cc3c(cc2OC)CCN3C(=O)CN(C)C)nc2[nH]ccc12 [GSK1838705] the Kinases covered (CLK1) was “CLK1” and the Kinases covered (CLK2) was “CLK2”.

FC1=CC(C3=NC2=CC(OC)=C(OC)C=C2C(N[C@H]4[C@H]([C@](C)(O)C)CNC4)=N3)=C(O)C=C1.Cl.Cl [CCT241533] was tested, and the Kinases covered (CHEK2) was “CHEK2”.

O=C(Nc1n[nH]c2cc(-c3ccsc3)ccc12)C1CC1 [SB-732932] was tested, and the Kinases covered (CDKL2) was “CDKL2”.

In the case of CCOc1ccc2c(-c3ccnc(Nc4cccc(C(F)(F)F)c4)n3)cnn2n1 [GW811761X], the Kinases covered (CLK1) is reported as “CLK1” and the Kinases covered (CLK2) is reported as “CLK2”.

Cn1ccc2ncnc(Oc3ccc(NC(=O)Nc4ccccc4)cc3)c21 [TPKI-69] was tested, and the Kinases covered (CSF1R) was “CSF1R”.

For CCC(NN(C)C)=C1C(=O)Nc2ccc(C(C)=O)cc21 [BI00036838], the Kinases covered (CDKL5) was “CDKL5”, the Kinases covered (DYRK1A) was “DYRK1A” and the Kinases covered (DYRK1B) was “DYRK1B”. For the same molecule, the Kinases covered (DYRK2) was “DYRK2”.

In the case of CNc1nc(Nc2ccc(C(=O)N3CCOCC3)cc2OC)nc2[nH]cc(Cl)c12 [JH-II-127], the Kinases covered (CHK2) is reported as “CHK2”.

For COc1ccc2c(-c3ccnc(Nc4cccc(OC(F)(F)F)c4)n3)cnn2n1 [GW810372X], the Kinases covered (CLK2) was “CLK2”.

With Cc1cc(NC(=O)c2cccc(NC(=O)/C=C/CN(C)C)c2)ccc1Nc1nccc(-c2cccnc2)n1 [JNK-IN-7] the Kinases covered (CDKL5) was “CDKL5” and the Kinases covered (DRAK1) was “DRAK1”.

In the case of Cc1cn(-c2cc(NC(=O)c3ccc4c(c3)CN(c3cncnc3)C[C@@H]4C)cc(C(F)(F)F)c2)cn1 [D2202-1], the Kinases covered (DDR1) is reported as “DDR1”.

With CCCNC(=O)c1ccc(Nc2ncc(C(F)(F)F)c(Nc3ccccc3C(C)=O)n2)c(Br)c1 [BI00801818] the Kinases covered (CLK1) was “CLK1”, the Kinases covered (CLK4) was “CLK4” and the Kinases covered (DYRK1A) was “DYRK1A”.

O=C(Nc1ccccc1)Nc1cccc(Oc2ccc3nccn3n2)c1 [TPKI-39] was tested, and the Kinases covered (CIT) was “CIT”, the Kinases covered (CSF1R) was “CSF1R” and the Kinases covered (DDR1) was “DDR1”.

For COc1cc(Nc2cnc(C#N)c(O[C@H](C)CN(C)C)n2)ncc1-c1cnn(C)c1 [CCT244747], the Kinases covered (CHEK1) was “CHEK1”.
